Here are results for 9 compounds from PubChem BioAssay (NCI).

Test [1] in a line: NCI Yeast Anticancer Drug Screen. Data for the rad50 strain (AID 155).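 Note: 0% = growth of vehicle-only cultures of the same strain.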 Conditions: S. cerevisiae rad50 strain growth inhibition, hits give high values. Summed up: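 Relative growth inhibition (compound vs vehicle) was measured in yeast with a defined repair-gene alteration.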
Test [2] can be described thus: NCI Yeast Anticancer Drug Screen. Data for the mec2-1 strain (AID 157). Conditions: S. cerevisiae mec2-1 strain, hits give high values. In a few lines:
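Each compound was tested on mec2-1 yeast, a strain altered in DNA damage repair or cell cycle control. Growth inhibition is reported relative to vehicle.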

Test [3] can be described thus: NCI Yeast Anticancer Drug Screen. Data for the sgs1 mgt1 strain (AID 161).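 Note: 0% = growth of cultures given vehicle only.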 Conditions: S. cerevisiae sgs1 mgt1 strain, hits give high values. In a few lines:
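Test agents were incubated with a DNA-repair-mutant yeast strain. Growth was then read and compared against vehicle-treated controls.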

Test [4] is described as follows: NCI Yeast Anticancer Drug Screen. Data for the cln2 rad14 strain (AID 165).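 Note: 0% = growth equal to vehicle treated cultures.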 Conditions: S. cerevisiae cln2 rad14 strain, hits give high values. In a few lines: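 Test compounds were added to cln2 rad14 yeast cultures; inhibition of growth was then determined by comparison with vehicle treatment.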
Test [5] can be described thus: NCI Yeast Anticancer Drug Screen. Data for the bub3 strain (AID 167). The settings on record: S. cerevisiae bub3 mutant strain, hits give high values. In a few lines: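 Screening used yeast with an engineered genetic alteration affecting cell cycle control. Compound-exposed cultures were compared with vehicle cultures, and reduced growth was taken as inhibition.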
A short description of test [6]: NCI Yeast Anticancer Drug Screen. Data for the mlh1 rad18 strain (AID 175). Conditions: S. cerevisiae mlh1 rad18 strain growth inhibition, hits give high values. Summed up: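 Inhibition values reflect reduced growth of mutant yeast versus vehicle-treated controls following compound exposure; the mutations affect DNA damage repair.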
Setting [7] is: at 5.0 µM (retest, dose inferred, filed as 0.5).
The mark [8] stands for this setting: at 50.0 µM (retest, dose inferred, filed as 5.0).

Structures are written as SMILES. The panel holds about 79,000 compounds, 15% with a hit somewhere; the sample as a whole holds those more often. Unmarked numbers belong to inactive results. Active and inactive are the calls of the source. Cut-off read from the data, not from the text of the source: active = growth inhibition above about 70%; inactive = the rest.

As for `CC1=C(Br)S(=O)(=O)N(c2ccccc2)C(CBr)=C1Br`, the growth inhibition in test [1] (setting [7]) is 57%; in test [1] (setting [8]), 95% (active); in test [1] (at 50.0 µM) it was 19.8%; in test [2] (setting [7]), 41%; in test [2] (setting [8]) it was 97% (active); in test [2] (at 50.0 µM), 18.1%. In addition, the growth inhibition in test [3] (setting [7]) was 81% (active); in test [3] (setting [8]) it was 99% (active); in test [3] (at 50.0 µM) it was 16.9%; in test [4] (setting [7]), 26%; in test [4] (setting [8]) it was 95% (active); in test [4] (at 50.0 µM), 5.05%. For the same compound, the growth inhibition in test [5] (setting [7]) is 53%; in test [5] (setting [8]) it was 96% (active); in test [5] (at 50.0 µM), 27.7%; in test [6] (setting [7]), 70% (active); in test [6] (setting [8]), 93% (active); in test [6] (at 50.0 µM) it was 50.1%.

`NCCCC(=O)NC(Cc1cnc[nH]1)C(=O)O` (configuration not stated): the growth inhibition in test [1] (setting [7]) was 0%; in test [1] (setting [8]), -5%; in test [1] (at 50.0 µM), -1.3%; in test [2] (setting [7]), -6%; in test [2] (setting [8]), -4%; in test [2] (at 50.0 µM) it was 29.4%. For the same compound, the growth inhibition is 1% in test [3] (setting [7]); -11% in test [3] (setting [8]); 11.8% in test [3] (at 50.0 µM); 1% in test [4] (setting [7]); -2% in test [4] (setting [8]); 32.5% in test [4] (at 50.0 µM). Besides, the growth inhibition in test [5] (setting [7]) is -4%; in test [5] (setting [8]), -1%; in test [5] (at 50.0 µM), 2.75%; in test [6] (setting [7]), -11%; in test [6] (setting [8]), -37%; in test [6] (at 50.0 µM), -6.45%.

Take `O=C(c1ccccc1)C1(C(=O)c2ccccc2)/C(=N\O)C2CCC1C2` (configuration not stated): the growth inhibition was 7% in test [1] (setting [7]); 93% (active) in test [1] (setting [8]); 6.05% in test [1] (at 50.0 µM); 1% in test [2] (setting [7]); 96% (active) in test [2] (setting [8]); 12.7% in test [2] (at 50.0 µM). The growth inhibition in test [3] (setting [7]) was -2%; in test [3] (setting [8]), 95% (active); in test [3] (at 50.0 µM), 9.75%; in test [4] (setting [7]), -2%; in test [4] (setting [8]) it was 94% (active); in test [4] (at 50.0 µM), 1.9%. The growth inhibition is 0% in test [5] (setting [7]); 95% (active) in test [5] (setting [8]); 53.1% in test [5] (at 50.0 µM); 12% in test [6] (setting [7]); 93% (active) in test [6] (setting [8]); 13.7% in test [6] (at 50.0 µM).

Consider `C[N+](C)([O-])CCC=C1c2ccccc2CCc2ccccc21`, for which the growth inhibition in test [1] (setting [7]) is 10%; in test [1] (setting [8]), 46%; in test [1] (at 50.0 µM), 62.5%; in test [2] (setting [7]), 12%; in test [2] (setting [8]), 9%; in test [2] (at 50.0 µM), 28.4%. In addition, the growth inhibition in test [3] (setting [7]) was -2%; in test [3] (setting [8]), 33%; in test [3] (at 50.0 µM), 7.75%; in test [4] (setting [7]), -20%; in test [4] (setting [8]), 21%; in test [4] (at 50.0 µM) it was 12.5%. Moreover, the growth inhibition in test [5] (setting [7]) is 3%; in test [5] (setting [8]), 33%; in test [5] (at 50.0 µM), 73.5% (active); in test [6] (setting [7]) it was 4%; in test [6] (setting [8]) it was 33%; in test [6] (at 50.0 µM), 33.5%.

As for `CCCCC(=O)OC1=C(Br)C(=O)c2ccccc2C1=O`, the growth inhibition in test [1] (setting [7]) was 20%; in test [1] (setting [8]), 98% (active); in test [1] (at 50.0 µM), 96.3% (active); in test [2] (setting [7]) it was 24%; in test [2] (setting [8]), 100% (active); in test [2] (at 50.0 µM) it was 63%. The growth inhibition in test [3] (setting [7]) is 10%; in test [3] (setting [8]), 96% (active); in test [3] (at 50.0 µM) it was 81.1% (active); in test [4] (setting [7]), 3%; in test [4] (setting [8]), 88% (active); in test [4] (at 50.0 µM), -11.8%. Also, the growth inhibition was 14% in test [5] (setting [7]); 97% (active) in test [5] (setting [8]); 13.8% in test [5] (at 50.0 µM); 37% in test [6] (setting [7]); 98% (active) in test [6] (setting [8]); 75.3% (active) in test [6] (at 50.0 µM).

For the compound `Cc1cc(N/N=C(\c2ccccc2)c2ccccn2)nc2ccccc12`, the growth inhibition in test [1] (setting [7]) was 33%; in test [1] (setting [8]), 91% (active); in test [1] (at 50.0 µM) it was 96.9% (active); in test [2] (setting [7]), 10%; in test [2] (setting [8]), 91% (active); in test [2] (at 50.0 µM), 97.8% (active). Besides, the growth inhibition in test [3] (setting [7]) was 14%; in test [3] (setting [8]) it was 83% (active); in test [3] (at 50.0 µM), 96.5% (active); in test [4] (setting [7]), -7%; in test [4] (setting [8]), 69%; in test [4] (at 50.0 µM) it was 97.6% (active). For the same compound, the growth inhibition in test [5] (setting [7]) is 19%; in test [5] (setting [8]), 90% (active); in test [5] (at 50.0 µM), 97.4% (active); in test [6] (setting [7]), 25%; in test [6] (setting [8]), 92% (active); in test [6] (at 50.0 µM), 97.5% (active).

As to `O=Cc1c(O)ccc2ccccc12.[Cu+2]`, the growth inhibition in test [1] (setting [7]) was -27%; in test [1] (setting [8]) it was 95% (active); in test [1] (at 50.0 µM), 99.3% (active); in test [2] (setting [7]), -2%; in test [2] (setting [8]), 47%; in test [2] (at 50.0 µM) it was 99.2% (active). Further, the growth inhibition in test [3] (setting [7]) was -7%; in test [3] (setting [8]), 97% (active); in test [3] (at 50.0 µM) it was 99.2% (active); in test [4] (setting [7]) it was -19%; in test [4] (setting [8]) it was 42%; in test [4] (at 50.0 µM), 99% (active). The growth inhibition in test [5] (setting [7]) was -54%; in test [5] (setting [8]) it was 94% (active); in test [5] (at 50.0 µM) it was 98.8% (active); in test [6] (setting [7]) it was -14%; in test [6] (setting [8]), 97% (active); in test [6] (at 50.0 µM), 99.2% (active).

For `C/C(=N/NC(=S)N1CCCCC1)c1cccc(/C(C)=N\NC(=S)N2CCCCC2)n1`, the growth inhibition in test [1] (setting [7]) is -13%; in test [1] (setting [8]), 93% (active); in test [1] (at 50.0 µM), 74.2% (active); in test [2] (setting [7]) it was -1%; in test [2] (setting [8]), 95% (active); in test [2] (at 50.0 µM), 88% (active). Also, the growth inhibition in test [3] (setting [7]) was 6%; in test [3] (setting [8]) it was 96% (active); in test [3] (at 50.0 µM), 74.7% (active); in test [4] (setting [7]), -10%; in test [4] (setting [8]), 94% (active); in test [4] (at 50.0 µM), 87.3% (active). In addition, the growth inhibition in test [5] (setting [7]) was 8%; in test [5] (setting [8]), 94% (active); in test [5] (at 50.0 µM), 90% (active); in test [6] (setting [7]), -3%; in test [6] (setting [8]), 95% (active); in test [6] (at 50.0 µM), 88.2% (active).

Consider `O=C(NC(Cc1ccccc1)C(=O)O)c1ccncc1` (configuration not stated), for which the growth inhibition is -2% in test [1] (setting [7]); -12% in test [1] (setting [8]); 61.6% in test [1] (at 50.0 µM); -1% in test [2] (setting [7]); -7% in test [2] (setting [8]); 28.9% in test [2] (at 50.0 µM). Besides, the growth inhibition in test [3] (setting [7]) was 0%; in test [3] (setting [8]), -5%; in test [3] (at 50.0 µM), 63.2%; in test [4] (setting [7]), -1%; in test [4] (setting [8]), -11%; in test [4] (at 50.0 µM), 57.2%. For the same compound, the growth inhibition is -1% in test [5] (setting [7]); -2% in test [5] (setting [8]); 44.1% in test [5] (at 50.0 µM); -1% in test [6] (setting [7]); -6% in test [6] (setting [8]); 46.1% in test [6] (at 50.0 µM).
